“And” between values parts separate entries of the source, which are not always exact repeats. Identical values can stand only once. Out of some 6,400 compounds screened, about 610 (9.5%) were called active. This is one part of a sample in which actives are shown more often than they occur. Cut-off read from the data, not from the text of the source: active = activity change below about -70%; inconclusive = no clear call, values can overlap the other calls; inactive = above that. Some compounds were tested as several samples or in several runs, with calls that do not always agree.
Assay: T. gondii ME49Luc in HeLa cells, luciferase assay, 72 h, no IFN-y (AID 1259421)
Conditions: stronger effect = lower value, concentration not given here

SMILES | activity change, negative = inhibition
CSc1nc(NC2CCCC2)c([N+](=O)[O-])c(NC2CCCC2)n1 | 15.2% (inactive) and 17.7% (inactive)
CN1CCN(C2=Cc3ccccc3Oc3ccc(Cl)cc32)CC1 | -2.4% (inactive) and 14.5% (inactive)
Cc1cn(-c2cc(NC(=O)c3ccc(C)c(Nc4nccc(-c5cccnc5)n4)c3)cc(C(F)(F)F)c2)cn1 | -85.2% (active) and -76.5% (active)
C[C@@H]1O[C@@H](O[C@H]2[C@H](Oc3cc(O)c4c(=O)cc(-c5ccc(O)cc5)oc4c3)O[C@H](CO)[C@@H](O)[C@@H]2O)[C@H](O)[C@H](O)[C@H]1O | 5.34% (inactive)
CC(NCCc1ccc(O)cc1)C(O)c1ccc(O)cc1 (stereo not drawn) | 1.92% (inactive) and 4.83% (inactive)
CO/N=C(/C(=O)NC1C(=O)N2C(C(=O)OC(C)OC(C)=O)=C(COC(N)=O)CSC12)c1ccco1 (stereo not drawn) | 4.1% (inactive)
CCn1c(=O)c(-c2ccn[nH]2)cc2c(C)nc(N)nc21 | -57.4% (inactive)
O=C(c1ccc(OCCCc2cnc[nH]2)cc1)C1CC1 | 31.1% (inactive)
CCC[C@@]1(CCc2ccccc2)CC(=O)C([C@H](CC)c2cccc(NS(=O)(=O)c3ccc(C(F)(F)F)cn3)c2)C(=O)O1 (stereo partly drawn) | 10.4% (inactive)
COC(=O)Nc1nc2ccc(S(=O)c3ccccc3)cc2[nH]1 (stereo not drawn) | 1.33% (inactive) and 7.44% (inactive) and -54.7% (inactive)
O=Cc1ccc(CO)o1 | 3.95% (inactive)
C[C@H]1[C@H](C)CC[C@]2(C(=O)O)CC[C@]3(C)C(=CC[C@@H]4[C@@]5(C)C[C@@H](O)[C@H](O)[C@@](C)(CO)[C@@H]5CC[C@]43C)[C@H]12 | -67.1% (inactive) and -6.04% (inactive)
C=CC(=O)Nc1ccccc1 | -0.419% (inactive)
C=C(C)[C@@H]1CC[C@]2(C(=O)O)CC[C@]3(C)[C@H](CC[C@@H]4[C@@]5(C)CC[C@H](OC(=O)CC(C)(C)C(=O)O)C(C)(C)[C@@H]5CC[C@]43C)[C@@H]12 | -18.2% (inactive)
CO[C@H]1CC(O[C@@H]2/C(C)=C/C[C@@H]3C[C@@H](C[C@]4(CC[C@H](C)[C@@H](C5CCCCC5)O4)O3)OC(=O)[C@@H]3C=C(C)/C(=N/O)[C@H]4OC/C(=C\C=C\[C@@H]2C)[C@]43O)O[C@@H](C)C1O (stereo partly drawn) | -64.5% (inactive) and -40.6% (inactive)
C[C@]12CC[C@@H]3c4ccc(O)cc4C[C@@H](CCCCCCCCCS(=O)CCCC(F)(F)C(F)(F)F)[C@H]3[C@@H]1CC[C@@H]2O (stereo partly drawn) | -83.4% (active)
CCCCCCCCCCOc1cc2c(=O)c(C(=O)OCC)c[nH]c2cc1OCC | 30.1% (inactive)
C[C@]12CC[C@@H]3c4ccc(O)cc4CC[C@H]3[C@@H]1CCC2=O | -66.6% (inactive) and -57.7% (inactive)
Nc1nc2c(ncn2CCC(CO)CO)c(=O)[nH]1 | 11.1% (inactive)
O=C(O)c1cc(O)c2c(c1)C(=O)c1cccc(O)c1C2=O | 18.1% (inactive)
C=C1[C@H]2CC[C@@]3(C)[C@H](c4ccoc4)OC(=O)C[C@]13O[C@H]1C[C@H](O)C(C)(C)[C@H](CC(=O)OC)[C@]12C | -4.68% (inactive)
O=[N+]([O-])c1cc(Cl)ccc1S(=O)(=O)N1CCN(Cc2ccccc2)CC1 | 26.6% (inactive)
Cn1ncc(Cl)c1-c1cc(C(=O)N[C@H](CN)Cc2ccc(F)c(F)c2)oc1Cl | -80% (active)
CN(C)CCCc1cc(C(=O)Nc2ccc(-c3ccncc3)cc2)ccc1O | 4.74% (inactive)
CCCCCS(=O)(=O)CCCCCCCCCCn1c(-c2ccc(O)cc2)c(C)c2cc(O)ccc21 | -63.6% (inactive) and -77.2% (active)
CC(C)c1c(C(=O)Nc2ccccc2)c(-c2ccccc2)c(-c2ccc(F)cc2)n1CC[C@@H](O)C[C@@H](O)CC(=O)O | 9.33% (inactive)
Cc1cc(=O)c(C(=O)N[C@@H](C(=O)N[C@@H]2C(=O)N3C(C(=O)O)=C(CSc4nnnn4C)CS[C@H]23)c2ccc(O)cc2)c[nH]1 | 9.23% (inactive)
CS(=O)(=O)Nc1c(O)ccc2c1CCCC2C1=NCCN1 (stereo not drawn) | 15.3% (inactive) and 0.146% (inactive)

From PubChem BioAssay AID1259421 (Broad Institute, 2018)
